# Values joined by “and” are separate entries in the source; they are usually repeats but may differ in a detail not shown here. Identical values can stand only once. Results filed as inconclusive are left out. Entries that show only a call come without a potency. Active and inactive are the calls of the source. Unless noted, calls follow the shape of the dose curve; as a rule, active = well fitted curve in the direction sought with a large enough effect; inconclusive = small, poorly fitted or top-dose-only effect, or another doubt; inactive = no such curve, though single readings can be large; an effect the other way counts as inactive or inconclusive.
# Key:
# [1] = biological target: Ubiquitin carboxyl-terminal hydrolase 1 (Homo sapiens) (UniProt O94782); assay: Inhibitors of USP1/UAF1: Pilot qHTS (AID 504865);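 also: rhodamine fluorescence freed from ubiquitin-rhodamine substrate followed over time; top concentration of the series differs between compounds; nearly all actives have a fitted effect of over 35% in size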
# Outline: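 Deubiquitinase activity followed as kinetic rhodamine fluorescence release from 150 nM Ub-Rho. 1 nM USP1/UAF1 with compound, after 15 min room-temperature preincubation, in HEPES pH 7.8 buffer containing TCEP, EDTA, BSA and Tween-20.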
# [2] = biological target: Estrogen receptor (Homo sapiens) (UniProt P03372); assay: qHTS assay for small molecule agonists of estrogen receptor alpha signaling (AID 588514; calls by dose curve; also: nearly all actives have a fitted effect of over 70% in size)
# Outline: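 ER-alpha-UAS-bla GripTite HEK 293 cells in medium with 2% charcoal/dextran-treated FBS were treated with compound titrations at 37 C for 18 hrs; beta-lactamase reporter read by CCF4 fluorescence after 2 hrs at RT.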
# [3] = qHTS assay for small molecule antagonists of peroxisome proliferator-activated receptor delta signaling (AID 588535); conditions: HEK293T PPARd-UAS-bla, beta-lactamase FRET ratio, 18 h; 460 nm channel;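 also: cells co-treated with a PPAR-delta agonist as stimulator during compound exposure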
# Outline: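 Cell-based beta-lactamase assay in antagonist mode: 4000 HEK293T PPAR-delta-UAS-bla cells per well, 5 hr preincubation then 18 hr compound incubation at 37 C. IC50 obtained by Hill equation fitting.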
# [4] = biological target: Androgen receptor (Homo sapiens) (UniProt P10275); assay: qHTS assay for small molecule agonists of androgen receptor signaling (AID 588515; active = well fitted curve in the direction sought with a large enough effect in the signal ratio, with a control signal flat; the % refers to the signal ratio); conditions: AR-UAS-bla HEK293, beta-lactamase ratio, agonist 16 h; stronger effect = higher value
# Outline: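 EC50 and efficacy came from Hill fits of titrations (up to 92 uM) normalized to 30 nM R1881 as 100% and DMSO as 0%. Compound exposure was 16 h at 37 C on AR-UAS-bla HEK293 cells, with a 405/460/530 nm CCF4 fluorescence read.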
# [5] = biological target: Glucocorticoid receptor (Homo sapiens) (UniProt P04150); assay: qHTS assay for small molecule antagonists of glucocorticoid receptor signaling (AID 588533; active = well fitted inhibition curve with a large enough effect in the signal ratio, with a control signal flat, not every such curve was filed as active; the % refers to the signal ratio;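 also: cells stimulated with 2 nM dexamethasone as agonist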; also: potency is read from the fitted curve at half-maximal effect)
# Outline: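 Antagonist-mode qHTS: compound titrations added to GRE-bla HeLa cells, then dexamethasone 2 nM final; 18 h, 37 C. CCF4 FRET fluorescence normalized to dexamethasone and DMSO; IC50 from Hill fit.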
# [6] = qHTS for Inhibitors of ATXN expression: Validation (AID 588378); also: nearly all actives have a fitted effect of over 75% in size; also: potency is read from the fitted curve at half-maximal effect
# Outline: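 Luciferase luminescence (Bright-Glo) from an ATXN2-FFLuc HEK293 line after 24 h compound exposure at 37 °C, preceded by a CellTiter-Fluor fluorescence viability read. Serial dilutions of a reference ATXN2 inhibitor and a luciferase inhibitor served as controls.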
# [7] = biological target: DNA dC->dU-editing enzyme APOBEC-3G (Homo sapiens) (UniProt Q9HC16); assay: qHTS for inhibitors of Vif-A3G interactions: Validation (AID 588379)
# Outline: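 HeLa cells stably expressing Vif and A3G-eYFP, 700 cells/well, incubated overnight at 37 deg C, then exposed to compound overnight at 37 deg C. Inhibition of Vif-mediated degradation read as increased yellow fluorescence (Ex 488/Em 500-530) by laser-scanning cytometry.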
# [8] = biological target: Bile acid receptor (Homo sapiens) (UniProt Q96RI1); assay: qHTS assay for small molecule antagonists of farnesoid X receptor signaling (AID 588526; calls by dose curve)
# Outline: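 Beta-lactamase reporter antagonist mode: HEK293T FXR-UAS-bla cells, titrated compound, CDCA stimulation, 16 h 37 C, CCF4 dye 2 h RT. Data normalized to CDCA 50 uM and DMSO; Hill-fit IC50.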
# [9] = biological target: Androgen receptor (Homo sapiens) (UniProt P10275); assay: qHTS assay for small molecule antagonists of androgen receptor signaling (AID 588516; active = well fitted curve in the direction sought with a large enough effect in the signal ratio, with a control signal flat, not every such curve was filed as active; the % refers to the signal ratio)
# Outline: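 Antagonist mode: inhibition of R1881-stimulated (10 nM final) bla reporter in GeneBLAzer AR HEK 293 cells, 16 h at 37C, compounds titrated. IC50 and efficacy from Hill-equation fits of 405/460–530 nm FRET ratios.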
# [10] = qHTS for Inhibitors of ATXN expression: Validation of Cytotoxic Assay (AID 588349)
# Outline: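 HEK293 cells were dosed with titrated compounds for 72 hr at 37 degrees C. Viability was read by CellTiter Glo luminescence, with intracellular ATP as the marker of cell survival.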
# Sequence of Glucocorticoid receptor (Homo sapiens) (P04150 whole entry, looked up): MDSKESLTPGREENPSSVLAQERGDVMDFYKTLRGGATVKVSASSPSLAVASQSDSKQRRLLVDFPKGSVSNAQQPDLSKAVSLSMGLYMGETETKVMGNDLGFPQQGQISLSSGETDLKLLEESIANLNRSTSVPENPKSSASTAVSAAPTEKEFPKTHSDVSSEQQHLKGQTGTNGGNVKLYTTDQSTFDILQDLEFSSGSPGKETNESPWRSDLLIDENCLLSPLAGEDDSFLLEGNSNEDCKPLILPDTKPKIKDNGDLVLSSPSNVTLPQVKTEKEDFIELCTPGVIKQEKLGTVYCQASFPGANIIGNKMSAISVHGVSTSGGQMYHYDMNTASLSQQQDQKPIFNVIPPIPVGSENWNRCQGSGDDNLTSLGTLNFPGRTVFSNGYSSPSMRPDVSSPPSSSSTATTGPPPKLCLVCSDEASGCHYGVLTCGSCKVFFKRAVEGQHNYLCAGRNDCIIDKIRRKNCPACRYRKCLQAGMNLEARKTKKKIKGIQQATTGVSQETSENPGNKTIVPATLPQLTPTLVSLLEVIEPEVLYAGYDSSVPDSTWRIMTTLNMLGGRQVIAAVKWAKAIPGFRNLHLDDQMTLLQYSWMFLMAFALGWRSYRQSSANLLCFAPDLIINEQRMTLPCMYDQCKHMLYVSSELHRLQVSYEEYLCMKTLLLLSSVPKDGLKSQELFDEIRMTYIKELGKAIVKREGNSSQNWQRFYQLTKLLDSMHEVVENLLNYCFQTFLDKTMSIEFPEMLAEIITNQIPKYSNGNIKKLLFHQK
# Sequence of Ubiquitin carboxyl-terminal hydrolase 1 (Homo sapiens) (O94782 whole entry, looked up): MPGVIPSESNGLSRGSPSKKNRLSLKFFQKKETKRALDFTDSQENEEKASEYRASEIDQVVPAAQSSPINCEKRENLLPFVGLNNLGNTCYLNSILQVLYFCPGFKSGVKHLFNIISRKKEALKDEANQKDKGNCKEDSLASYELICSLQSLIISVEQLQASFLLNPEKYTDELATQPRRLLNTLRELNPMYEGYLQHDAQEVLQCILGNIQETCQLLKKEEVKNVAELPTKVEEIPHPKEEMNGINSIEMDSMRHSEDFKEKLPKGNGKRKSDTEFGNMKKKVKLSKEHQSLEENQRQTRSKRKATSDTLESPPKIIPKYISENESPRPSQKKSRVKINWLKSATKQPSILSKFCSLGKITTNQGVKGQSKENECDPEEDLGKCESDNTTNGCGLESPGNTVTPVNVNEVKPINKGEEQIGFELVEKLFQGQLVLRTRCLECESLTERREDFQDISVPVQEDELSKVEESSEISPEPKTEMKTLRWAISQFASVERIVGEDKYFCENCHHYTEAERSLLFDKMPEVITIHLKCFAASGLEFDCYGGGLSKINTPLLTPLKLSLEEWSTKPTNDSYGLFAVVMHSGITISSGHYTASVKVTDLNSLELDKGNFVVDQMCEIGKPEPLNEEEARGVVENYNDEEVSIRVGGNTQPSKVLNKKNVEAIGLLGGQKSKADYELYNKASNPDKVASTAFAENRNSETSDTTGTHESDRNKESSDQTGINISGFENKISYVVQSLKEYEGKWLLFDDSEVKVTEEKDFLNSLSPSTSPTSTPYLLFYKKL
# Sequence of Androgen receptor (Homo sapiens) (P10275 whole entry, looked up): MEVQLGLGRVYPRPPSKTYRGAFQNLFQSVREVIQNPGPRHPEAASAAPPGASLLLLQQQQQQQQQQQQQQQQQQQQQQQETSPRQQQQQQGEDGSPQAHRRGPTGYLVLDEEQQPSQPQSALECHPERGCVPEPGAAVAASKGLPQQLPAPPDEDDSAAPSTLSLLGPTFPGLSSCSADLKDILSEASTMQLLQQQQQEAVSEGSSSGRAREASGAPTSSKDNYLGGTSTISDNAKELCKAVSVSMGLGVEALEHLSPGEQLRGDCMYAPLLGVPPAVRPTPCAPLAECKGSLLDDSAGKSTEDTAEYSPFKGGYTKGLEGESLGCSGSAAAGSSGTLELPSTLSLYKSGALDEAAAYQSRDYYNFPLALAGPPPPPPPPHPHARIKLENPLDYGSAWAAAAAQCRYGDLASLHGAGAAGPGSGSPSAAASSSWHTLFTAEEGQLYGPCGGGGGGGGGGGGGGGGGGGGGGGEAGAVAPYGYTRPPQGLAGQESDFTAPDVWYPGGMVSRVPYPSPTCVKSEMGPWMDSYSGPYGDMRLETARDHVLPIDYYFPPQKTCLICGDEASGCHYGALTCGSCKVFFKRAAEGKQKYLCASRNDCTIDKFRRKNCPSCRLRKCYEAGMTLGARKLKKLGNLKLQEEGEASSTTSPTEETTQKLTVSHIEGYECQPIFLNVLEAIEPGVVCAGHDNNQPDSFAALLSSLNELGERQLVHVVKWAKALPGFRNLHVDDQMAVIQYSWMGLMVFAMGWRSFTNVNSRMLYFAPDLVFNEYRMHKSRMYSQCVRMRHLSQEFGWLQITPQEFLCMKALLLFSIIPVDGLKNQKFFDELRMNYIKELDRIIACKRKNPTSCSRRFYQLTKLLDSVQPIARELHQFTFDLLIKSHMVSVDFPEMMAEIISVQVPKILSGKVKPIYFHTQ
# Sequence of Bile acid receptor (Homo sapiens) (Q96RI1 whole entry, looked up): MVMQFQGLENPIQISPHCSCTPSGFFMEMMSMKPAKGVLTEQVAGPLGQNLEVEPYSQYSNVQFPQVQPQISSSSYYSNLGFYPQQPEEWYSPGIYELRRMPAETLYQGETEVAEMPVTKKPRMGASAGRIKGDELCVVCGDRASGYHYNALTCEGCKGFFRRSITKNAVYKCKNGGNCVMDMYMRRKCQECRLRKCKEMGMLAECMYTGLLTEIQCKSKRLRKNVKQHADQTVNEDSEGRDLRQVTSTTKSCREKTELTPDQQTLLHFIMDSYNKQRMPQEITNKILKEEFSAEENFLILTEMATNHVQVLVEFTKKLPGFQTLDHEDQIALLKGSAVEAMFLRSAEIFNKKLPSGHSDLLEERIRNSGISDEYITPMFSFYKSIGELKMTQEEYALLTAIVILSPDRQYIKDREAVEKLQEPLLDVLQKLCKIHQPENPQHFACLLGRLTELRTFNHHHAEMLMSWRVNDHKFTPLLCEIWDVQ
# Sequence of Estrogen receptor (Homo sapiens) (P03372 whole entry, looked up): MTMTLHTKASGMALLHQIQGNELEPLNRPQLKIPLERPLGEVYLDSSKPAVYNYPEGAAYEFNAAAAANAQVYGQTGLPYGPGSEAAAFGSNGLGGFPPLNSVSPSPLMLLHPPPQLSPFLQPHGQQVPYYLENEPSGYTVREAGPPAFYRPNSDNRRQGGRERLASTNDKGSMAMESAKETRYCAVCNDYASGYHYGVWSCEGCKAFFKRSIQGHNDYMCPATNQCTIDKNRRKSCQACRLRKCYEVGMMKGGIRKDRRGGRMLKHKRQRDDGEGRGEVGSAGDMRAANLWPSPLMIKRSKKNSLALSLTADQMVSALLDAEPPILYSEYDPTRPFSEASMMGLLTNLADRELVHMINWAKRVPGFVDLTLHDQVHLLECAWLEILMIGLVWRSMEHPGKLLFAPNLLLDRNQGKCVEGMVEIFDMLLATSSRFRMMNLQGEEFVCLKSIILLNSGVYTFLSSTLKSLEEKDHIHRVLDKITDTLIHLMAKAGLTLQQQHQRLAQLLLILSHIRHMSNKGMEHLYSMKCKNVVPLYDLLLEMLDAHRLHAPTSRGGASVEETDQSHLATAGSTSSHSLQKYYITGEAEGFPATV
# Sequence of DNA dC->dU-editing enzyme APOBEC-3G (Homo sapiens) (Q9HC16 whole entry, looked up): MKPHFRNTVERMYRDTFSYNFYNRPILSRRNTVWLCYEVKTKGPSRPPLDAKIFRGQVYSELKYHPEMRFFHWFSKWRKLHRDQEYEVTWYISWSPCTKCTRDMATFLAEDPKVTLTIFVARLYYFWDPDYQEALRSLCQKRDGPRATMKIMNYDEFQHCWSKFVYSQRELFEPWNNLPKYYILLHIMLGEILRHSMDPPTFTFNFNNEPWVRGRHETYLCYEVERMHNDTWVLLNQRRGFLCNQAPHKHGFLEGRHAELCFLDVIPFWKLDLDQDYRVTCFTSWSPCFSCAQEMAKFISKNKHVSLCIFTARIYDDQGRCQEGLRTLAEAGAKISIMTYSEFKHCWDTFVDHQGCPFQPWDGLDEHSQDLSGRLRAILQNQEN
structure (smiles),measurement,setting,value
CN(CCOc1ccc(NS(C)(=O)=O)cc1)CCc1ccc(NS(C)(=O)=O)cc1,Potency,[1],inactive
Nc1ccn([C@H]2CC[C@@H](CO)O2)c(=O)n1,outcome,[2],inactive
same,max response,[3],-2.4% and 34.8%
COc1ccc2c(c1)c(CC(=O)O)c(C)n2C(=O)c1ccc(Cl)cc1,activation,[4],-9.17% (inactive)
same,Potency,[5],inactive
CCC1(c2ccccc2)C(=O)NCNC1=O,Potency,[5],inactive
Cc1cn([C@H]2C=C[C@@H](CO)O2)c(=O)[nH]c1=O,max response,[3],27.7% and 7.49%
N[C@@H](Cc1c[nH]c2ccc(O)cc12)C(=O)O,Potency,[1],inactive
same,Potency,[6],inactive
same,outcome,[2],inactive
same,max response,[3],3.83%
Nc1c2c(nc3ccccc13)CCCC2,Potency,[1],inactive
same,outcome,[7],inactive
same,outcome,[2],inactive
CC(C)NCC(O)c1ccc(O)c(O)c1 (stereo not given),Potency,[1],inactive
same,Potency,[6],inactive
same,Potency,[5],inactive
same,max response,[3],4.84% and 9.19%
CN1CCN(C2=Nc3cc(Cl)ccc3Nc3ccccc32)CC1,Potency,[1],inactive
same,outcome,[7],inactive
COc1ccc(CCN(C)CCCC(C#N)(c2ccc(OC)c(OC)c2)C(C)C)cc1OC (stereo not given),outcome,[7],inactive
Cn1c(=O)c2[nH]cnc2n(C)c1=O,Potency,[6],inactive
same,outcome,[2],inactive
same,Potency,[8],inactive
CCOC(=O)C(C)(C)Oc1ccc(Cl)cc1,Potency,[1],inactive
same,Potency,[6],inactive
same,Potency,[8],inactive
same,Potency,[5],inactive
same,max response,[3],-15.2%
Cc1cn([C@H]2C[C@H](N=[N+]=[N-])[C@@H](CO)O2)c(=O)[nH]c1=O,Potency,[1],inactive
same,Potency,[6],inactive
same,outcome,[2],inactive
same,Potency,[8],inactive
same,Potency,[5],inactive
same,max response,[3],16%
Cn1cnc2c1c(=O)[nH]c(=O)n2C,Potency,[1],inactive
same,Potency,[6],inactive
same,outcome,[7],inactive
same,Potency,[8],inactive
same,Potency,[5],inactive
same,max response,[3],-1.33%
CC(COc1ccccc1)N(CCCl)Cc1ccccc1 (stereo not given),Potency,[6],inactive
same,Potency,[5],inactive
CN(C)CCOC(c1ccccc1)c1ccccc1,outcome,[2],inactive
same,outcome,[9],inactive
same,Potency,[5],inactive
O=C1N(c2ccccc2)c2ccccc2C1(Cc1ccncc1)Cc1ccncc1,Potency,[1],inactive
same,outcome,[7],inactive
CN1CCC(=C2c3ccccc3CC(=O)c3sccc32)CC1,Potency,[1],inactive
same,outcome,[7],inactive
Cc1cc(C(C)(C)C)c(O)c(C)c1CC1=NCCN1,Potency,[1],inactive
same,outcome,[7],inactive
Clc1ccc(C(c2ccccc2Cl)C(Cl)Cl)cc1 (stereo not given),Potency,[1],inactive
same,Potency,[6],inactive
same,max response,[3],-16.9%
CCOC(=O)Nc1ccc(NCc2ccc(F)cc2)nc1N,outcome,[10],inactive
same,Potency,[6],inactive
Clc1ccccc1C(c1ccccc1)(c1ccccc1)n1ccnc1,Potency,[6],25.1 µM (active)
COc1cc2c(c(OC)c1OC)-c1ccc(OC)c(=O)cc1[C@@H](NC(C)=O)CC2,outcome,[10],inactive
same,Potency,[6],inactive
same,outcome,[7],inactive
same,outcome,[2],inactive
same,activation,[4],-5.98% (inactive) and 0.799% (inactive) and 0.899% (inactive)
COc1cc2nc(N3CCN(C(=O)C4COc5ccccc5O4)CC3)nc(N)c2cc1OC (stereo not given),Potency,[6],inactive
CN(C)CCCN1c2ccccc2CCc2ccc(Cl)cc21,Potency,[1],inactive
same,outcome,[7],inactive
O=C(c1ccc(OCCN2CCCCC2)cc1)c1c(-c2ccc(O)cc2)sc2cc(O)ccc12,Potency,[1],inactive
same,Potency,[5],39.8 µM (active)
O=c1[nH]cc(F)c(=O)[nH]1,Potency,[1],inactive
same,Potency,[5],inactive
Cn1ccc2cc3c(cc21)CCN3C(=O)Nc1cccnc1,outcome,[10],inactive
same,Potency,[6],inactive
same,outcome,[7],inactive
COc1cc2nc(N3CCN(C(=O)c4ccco4)CC3)nc(N)c2cc1OC,outcome,[7],inactive
O=c1c(O)c(-c2ccc(O)c(O)c2)oc2cc(O)cc(O)c12,outcome,[10],inactive
same,Potency,[6],inactive
same,outcome,[7],inactive
CN(C)C(=O)C(CCN1CCC(O)(c2ccc(Cl)cc2)CC1)(c1ccccc1)c1ccccc1,Potency,[1],inactive
same,outcome,[7],inactive
CC(C)Cc1ccc(C(C)C(=O)O)cc1 (stereo not given),Potency,[1],inactive
same,Potency,[6],inactive
same,outcome,[2],inactive
same,Potency,[5],inactive
same,max response,[3],43%
C[C@](N)(Cc1ccc(O)c(O)c1)C(=O)O,Potency,[1],inactive
same,outcome,[7],inactive
same,max response,[3],-4.18%
Cc1cnc(C(=O)NCCc2ccc(S(=O)(=O)NC(=O)NC3CCCCC3)cc2)cn1,Potency,[6],inactive
CC[N+](CC)(CC)CCOc1cccc(OCC[N+](CC)(CC)CC)c1OCC[N+](CC)(CC)CC,Potency,[6],inactive
CN1C2CCC1CC(OC(=O)C(CO)c1ccccc1)C2 (stereo not given),Potency,[6],inactive

# From PubChem BioAssay (NCATS)
